Sampled rows, rich in hits. Any-hit rate of the full collection: about 9.9%.
Tau FP inhib – blocks human tau fibril formation measured by polarization; P10636; K18 P301L tau heparin fibrillization, Alexa594 FP, 6 h; Potency, µM (titrated, usually from 57.7 µM), inactives show top-dose activity, negative = inhibition, usual class: inhibitors; 0.39% of 280,000 active; AID 1468; active means well fitted curve in the direction sought with a large enough effect; inconclusive means small, poorly fitted or top-dose-only effect, or another doubt; inactive means no such curve, though single readings can be large; an effect the other way counts as inactive or inconclusive; further: nearly all actives have a fitted effect of over 55% in size
Target sequence (P10636 561-689 P618L limits assumed): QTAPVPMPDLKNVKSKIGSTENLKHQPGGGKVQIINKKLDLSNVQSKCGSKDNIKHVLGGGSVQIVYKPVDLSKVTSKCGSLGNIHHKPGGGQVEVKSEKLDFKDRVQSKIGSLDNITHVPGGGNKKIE
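Read-out: fluorescence polarization of Alexa 594-labeled tau (0.24 uM), 555 nm excitation, 632 nm emission. Mixtures held 15 uM unlabeled K18 P301L, compound and 20 uM heparin, pH 7 acetate buffer, incubated 6 hr at 37 C.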
Tau fluor cs – counter-screen for tau fibril formation inhibitors; Potency, µM (titrated, usually from 57.7 µM), inactives show at the highest dose activity change, negative = decrease; AID 1463; tau K18 P301L Alexa594 fluorescence, heparin fibrillization; 0.93% of 280,000 active; active means well fitted curve in the direction sought with a large enough effect; inconclusive means small, poorly fitted or top-dose-only effect, or another doubt; inactive means no such curve, though single readings can be large; an effect the other way counts as inactive or inconclusive; further: nearly all actives have a fitted effect of over 55% in size
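Human K18 P301L tau (15 uM unlabeled plus 0.24 uM Alexa 594-labeled, final) in 100 mM sodium acetate pH 7 was mixed with compound and 20 uM heparin and incubated 6 hr at 37 C.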
ALDH1A1 block – inhibitors of human aldehyde dehydrogenase 1A1; AID 1030; 7.3% of 220,000 active; Purified ALDH1A1, NADH fluorescence, propionaldehyde substrate; P00352; Potency, µM (titrated, usually from 75.3 µM), inactives show at the top dose activity, negative = inhibition, hits mostly inhibitors;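 further: plate controls were no enzyme wells and a reference inhibitor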
Tau ThT inhib – blocks human tau fibril formation measured by thioflavin T. P10636. recombinant tau K18 P301L (four-repeat tau fragment), heparin-induced fibrillization, ThT fluorescence. Potency, µM (highest dose often 57.4 µM), without a hit: top-dose activity, negative = inhibition, actives largely listed as inhibitors. 2.1% of 270,000 active; active means well fitted curve in the direction sought with a large enough effect; inconclusive means small, poorly fitted or top-dose-only effect, or another doubt; inactive means no such curve, though single readings can be large; an effect the other way counts as inactive or inconclusive; further: nearly all actives have a fitted effect of over 55% in size
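K18 P301L tau (15 uM + 0.24 uM Alexa 594-tagged), heparin 20 uM, NaOAc pH 7, 6 h 37 C; ThT 30 uM, 1 h RT, ex 450/em 510 nm.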
JMJD2E inh – JMJD2E (human) inhibition; 1.6% of 230,000 active; JMJD2E catalytic domain, FDH-coupled NADH fluorescence (FDH is formaldehyde dehydrogenase); AID 2147; Potency, µM (series often up to 57.1 µM), for inactives: top-dose activity change, negative = inhibition, actives largely listed as inhibitors;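 further: 0% = wells with enzyme and -100% = buffer wells without enzyme; nearly all actives have a fitted effect of over 50% in size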
Target sequence (B2RXH2 1-337 limits assumed): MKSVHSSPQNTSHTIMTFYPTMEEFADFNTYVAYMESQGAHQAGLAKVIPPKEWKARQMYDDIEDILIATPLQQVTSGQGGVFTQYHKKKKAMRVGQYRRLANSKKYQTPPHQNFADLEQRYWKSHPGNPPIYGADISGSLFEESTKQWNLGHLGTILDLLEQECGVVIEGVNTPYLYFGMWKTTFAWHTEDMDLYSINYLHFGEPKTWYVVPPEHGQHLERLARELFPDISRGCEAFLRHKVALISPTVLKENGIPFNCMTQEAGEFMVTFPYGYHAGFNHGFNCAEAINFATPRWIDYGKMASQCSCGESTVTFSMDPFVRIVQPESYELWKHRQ
HPGD block – inhibitors of human 15-hydroxyprostaglandin dehydrogenase (HPGD); purified HPGD, NADH fluorescence kinetic, PGE2 substrate; Potency, µM, for the others: at the highest dose activity change, negative = inhibition, actives largely listed as inhibitors; 4.3% of 150,000 active; AID 894
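NADH formation kinetics: reaction with 30 uM PGE2 and 1 mM NAD+ (final), 20 nM enzyme, Tris-HCl pH 8 with Tween 20, after 15 min compound preincubation at room temperature. Fluorescence change, last versus first of five reads.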
Starred values were filed as active, the others as inactive; ? = inconclusive; . = no result given; ! = a repeat was not active; [ ] = remark or other dose. Unless noted, the call rests on the fitted dose curve; in most records, active means well fitted inhibition curve with a large enough effect (not every such curve was filed as active); inconclusive means small, poorly fitted or top-dose-only effect, or another doubt; inactive means no such curve, though single readings can be large or run the other way. Unless noted, on the % scale 0 is the no-effect control and ±100 the full control effect; potency means the concentration at half of the fitted maximal effect.

SMILES | Tau FP inhib | Tau fluor cs | ALDH1A1 block | Tau ThT inhib | JMJD2E inh | HPGD block
O=C(O)CSc1nnnn1-c1ccccc1 | 8% | 1% | 3% | -10% | 4% | -7%
COCCSc1nc2c(c(=O)[nH]c(=O)n2C)n1Cc1cccc(C)c1 | 5% | 5% | 14µM* | -2% | 2% | ?
COc1ccc(N2CN=C3SCC(=O)N3C2)cc1 | -1% | -1% | 1% | -15% | 0% | -2%
Cn1c(=O)c2c(nc(CN3CCN(CCO)CC3)n2CCc2ccccc2)n(C)c1=O | 1% | 10% | 28µM* | 4% | 8% | .
Cc1ccc(OCc2nc(-c3ccc(C(=O)N4CCN(c5ccccc5F)CC4)cc3)oc2C)cc1 | ? | -5% | . | -13% | . | .
CC(C)n1nc(C(=O)OCn2nnc3ccccc3c2=O)c2ccccc2c1=O | 10% | -1% | -7% | -8% | 9% | -10%
COC(=O)CN1C(=O)C2(C(C#N)=C(N)Oc3c2c(C)nn3-c2ccccc2)c2ccccc21 (stereo unspecified) | ? | -25% | 0.14µM* | 28µM* | -18% | -13%
CN=CC1=C(O)c2ccccc2C1=O | 5% | 2% | -1% | 2% | 5% | -7%
CC1=C(/C=C/C(C)=C/C=C/C(C)=C/C(=O)Nc2ccc(O)cc2)C(C)(C)CCC1 | 14% | 11µM*[quencher] | 20µM*! | 16µM* | 20µM*! | -9%
CCCOc1ccc(C(=O)Nc2ccc(N3CCN(C(C)=O)CC3)cc2)cc1 | -3% | -19% | ? | 2.2µM* | -23% | -22%
O=C(O)CNC(=O)c1ccccc1O | . | . | -10%[13.5 µM] | . | . | ?
CC(C)=CCc1c(O)cc2oc(C)cc(=O)c2c1O | -1% | -12% | -2% | -2% | 5% | 4.5µM*
Clc1ccc(CSc2nnc(-c3cccnc3)n2Cc2ccco2)c(Cl)c1 | 2% | 2% | 4.5µM* | ? | ? | 14µM*
Cc1ccc2c(c1)cc(C(=O)Nc1ccc(F)cc1F)n2C | -12% | -13% | . | -11% | . | .
CC(C)Cn1c(=O)c2ccccc2n2c(CCC(=O)Nc3ccc(F)cc3)nnc12 | -16% | -21% | . | -15% | . | .
Cc1ccc2c(CN3CCCc4ccccc43)cc(=O)oc2c1C | -6% | -20% | 16µM* | ? | ? | -14%
Fc1ccc2c(c1)/C(=N/Nc1ccccn1)CCS2 | 10% | -14% | ? | -10% | -8% | .
COc1ccc(OCCCCn2c(-c3ccc(Cl)cc3)nc3ccccc3c2=O)cc1 | -12% | -21% | . | -12% | . | .
O=C(COc1ccc(/C=C\[N+](=O)[O-])cc1)N1CCOCC1 | -6% | 12% | 14µM* | -17% | -30% | .
CC1CCN(C2CC(=O)N(c3ccc(Br)cc3Br)C2=O)CC1 (stereo unspecified) | -4% | -10% | . | -14% | -7% | .
CC(C)CCNC(=O)Cn1nc(N2CCN(c3ccccc3)CC2)ccc1=O | 4% | -7% | . | -2% | . | .
O=C(CN1C(=O)NC2(CCCCCC2)C1=O)N1CCC(Cc2ccccc2)CC1 | -4% | -5% | 22µM* | -11% | -2% | 0%
CC(=O)N1CCc2cc(Br)cc(S(=O)(=O)N3CCN(c4cc(C)ccc4C)CC3)c21 | ? | -20% | . | -6% | . | .
CCN(Cc1ccncc1)Cc1cn[nH]c1-c1ccc(OC)cc1F | -1% | -14% | 14µM* | -18% | ? | .
O=C(CNc1ccc(Br)cc1)c1ccc(O)cc1 | 7% | ? | 11µM* | ? | -2% | .
SMILES | Tau FP inhib | Tau fluor cs | ALDH1A1 block | Tau ThT inhib | JMJD2E inh | HPGD block
CCCCCCNC(=O)CC(c1ccccc1)c1cc(Br)ccc1O (stereo unspecified) | 5% | 8% | 0% | 14% | 5% | 8.9µM*
Cc1nn(-c2ccccc2)c(Cl)c1C(=O)Nc1nnc(C2CCCC2)s1 | 1% | -11% | 2.8µM* | ? | -15% | -19%
CN(C)CC(=O)Nc1nc(-c2ccccc2)cs1 | ? | -16% | -2% | -9% | 3% | -6%
O=C(O)C/C=C(\NC(=O)OCc1ccccc1)C(=O)OCc1ccccc1 | -6% | -7% | 0.28µM* | -6% | -7% | .
COc1ccc(NS(=O)(=O)c2ccc(N3CCOCC3)c(NC(=O)c3ccc(OC)cc3)c2)cc1 | 1% | -23% | 9% | -8% | ? | -6%
O=C(C1=C(O)C(=O)N(CCCN2CCOCC2)C1c1ccncc1)c1cc2ccccc2o1 (stereo unspecified) | -5% | -2% | 14µM* | -4% | -17% | -7%
C#CCN1C(=O)C(O)(CC(=O)c2ccc3c(c2)OCCO3)c2ccccc21 (stereo unspecified) | 2% | -7% | 1µM* | -5% | -6% | -23%
Cc1sc(NC(=O)C2CCCO2)c(C(N)=O)c1C (stereo unspecified) | -8% | -8% | 11µM* | ? | ? | 28µM*
CCc1c(C)nc(SC(C(=O)O)c2ccccc2)c(C#N)c1C (stereo unspecified) | 3% | -7% | 7% | -5% | 10% | -1%
CCOC(=O)Cc1cc(-c2ccc(F)cc2)nc2ccc3ccccc3c12 | 3% | -5% | -9% | 2% | -8% | ?
COc1ccc(CCNC(=O)COc2ccc(N(C)S(=O)(=O)c3ccc(C)cc3)cc2)cc1OC | 1% | -21% | ? | -15% | 18% | .
O=C1c2ccccc2C(=O)c2c(NCCCN(CCO)CCO)cccc21 | 1% | ? | ? | 14µM* | -3% | .
CCC1=NN2C(=N)/C(=C/c3cc(C)n(Cc4ccccc4)c3C)C(=O)N=C2S1 | -2% | -28% | -4% | ? | ? | .
O=C(c1ccc(Cc2nc3ccccc3[nH]2)cc1)N1CCOCC1 | . | . | -5% | . | . | -7%
COCCCNC(=O)C(C)n1c2ccccc2c2cnn(C)c(=O)c21 (stereo unspecified) | 5% | 2% | . | 0% | . | .
COc1cc(OC)c(NC(=O)CC(C)S(=O)(=O)c2ccc3c(c2)NC(=O)CO3)cc1Cl (stereo unspecified) | -12% | 3% | . | 3% | . | .
Cc1nc2c(O)cccc2c(=O)[nH]1 | 0% | -8% | -7% | -12% | 13µM* | -9%
Cc1cc(N2CCOCC2)nc(SCc2c(Cl)cccc2Cl)n1 | -4% | -20% | ? | -15% | 10% | -14%
CC(C)CN1CCN(Cc2cccn2-c2cccnc2)CC1CCO (stereo unspecified) | -2% | -7% | 3.5µM* | -14% | 6% | .
O=C(NCc1ccccn1)c1c(Cl)cccc1Cl | -4% | 3% | 6% | -6% | -6% | -26%

Screening results: PubChem, National Center for Advancing Translational Sciences (NCATS)
